# Compounds without any hit were thinned out: in the full panel of roughly 83,000, 20% have a hit.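 Single-dose data. Exposure time 48 hours. Values below 10 considered active.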 Values without a mark were called inactive. Activity calls are given as the source filed them.
# What was measured:
# Test in all cases: NCI-60 one-dose screen, 48 h (100 = growth as untreated, 0 = no growth, -100 = all killed)
# Conditions in all cases: 10 µM unless noted
# SK-MEL-2 melanoma = system: SK-MEL-2 melanoma
# EKVX NSCLC = system: EKVX NSCLC
# SN12C renal = system: SN12C renal
# UO-31 renal = system: UO-31 renal
# TK-10 renal = system: TK-10 renal
# ACHN renal = system: ACHN renal
# A498 renal = system: A498 renal
# CCRF-CEM leukemia = system: CCRF-CEM leukemia
# MOLT-4 leukemia = system: MOLT-4 leukemia
# SR leukemia = system: SR leukemia
# RPMI-8226 leukemia = system: RPMI-8226 leukemia
# OVCAR-8 ovarian = system: OVCAR-8 ovarian
# OVCAR-5 ovarian = system: OVCAR-5 ovarian
# OVCAR-4 ovarian = system: OVCAR-4 ovarian
# SK-OV-3 ovarian = system: SK-OV-3 ovarian
# IGROV1 ovarian = system: IGROV1 ovarian
# OVCAR-3 ovarian = system: OVCAR-3 ovarian
# HS 578T breast = system: HS 578T breast
# NCI/ADR-RES ovarian = system: NCI/ADR-RES ovarian
# T-47D breast = system: T-47D breast
Compound,growth (SK-MEL-2 melanoma),growth (EKVX NSCLC),growth (SN12C renal),growth (UO-31 renal),growth (TK-10 renal),growth (ACHN renal),growth (A498 renal),growth (CCRF-CEM leukemia),growth (MOLT-4 leukemia),growth (SR leukemia),growth (RPMI-8226 leukemia),growth (OVCAR-8 ovarian),growth (OVCAR-5 ovarian),growth (OVCAR-4 ovarian),growth (SK-OV-3 ovarian),growth (IGROV1 ovarian),growth (OVCAR-3 ovarian),growth (HS 578T breast),growth (NCI/ADR-RES ovarian),growth (T-47D breast)
Cc1c(Cl)cccc1NC(=O)c1sc2nc3c(cc2c1N)COCC3,29.4%,60.3%,44.1%,49.2%,57%,44.2%,18.1%,21.1%,27.5%,15.4%,30.3%,33.6%,55.3%,60.9%,26.5%,45.8%,17.8%,40.1%,6.51% (active),32.4%
C[C@H]1[C@H](C)CC[C@]2(C(=O)OCCOCCOCC[P+](c3ccccc3)(c3ccccc3)c3ccccc3)CC[C@]3(C)C(=CC[C@@H]4[C@@]5(C)CC[C@H](OC(=O)C(Cl)Cl)C(C)(C)[C@@H]5CC[C@]43C)[C@H]12,-21.5% (active),-3.78% (active),-6.85% (active),3.95% (active),12.7%,-1.41% (active),6.28% (active),7.44% (active),-6.91% (active),-33.5% (active),0.348% (active),11%,37.3%,6.72% (active),-0.459% (active),15.1%,16.1%,38.4%,69%,21.8%
CC(C)(C)c1nc2c(s1)c1nc(N)ncc1c1ccc(NS(=O)(=O)c3c(F)cccc3F)c(F)c12,50%,60.5%,58.9%,28.9%,64.4%,22.6%,-2.96% (active),73.3%,59.5%,42.3%,68.9%,61.1%,104%,60.7%,13.7%,38.5%,80.7%,60.4%,80.6%,42.9%
CC[C@]12C=CCN3CC[C@@]4(c5cc(NC(=O)CCC(=O)O[C@H]6CC[C@H]7[C@@H]8CC[C@H]9CC(=O)CC[C@]9(C)[C@H]8CC[C@]67C)c(OC)cc5N(C)[C@H]4[C@@](O)(C(=O)OC)[C@@H]1OC(C)=O)[C@@H]32,77.1%,66%,71.2%,51.3%,90.5%,87.1%,66.3%,9.54% (active),17.8%,24.8%,45.2%,75.9%,104%,60.7%,98.6%,69.6%,73.2%,75.5%,72.9%,46.4%
Cc1cc(NC(=O)CNc2nc(Oc3ccc(F)cc3)nc(-c3ccc(F)cc3)n2)ccc1Cl,103%,98.6%,100%,97%,96.5%,112%,89.3%,95.3%,80.1%,85.2%,96.6%,102%,103%,105%,93.7%,106%,116%,85.8%,101%,91.3%
COc1ccc2[nH]c(-c3ccccc3)c(C=C(C#N)C#N)c2c1,24.1%,33.3%,59%,53.1%,41.5%,54.2%,21%,2.26% (active),0.472% (active),-5.05% (active),-50.2% (active),48.2%,65.7%,35%,51.2%,49.5%,7.4% (active),40.9%,-4.6% (active),26.4%
CN(C)[C@@H]1C(=O)C(C(N)=O)=C(O)[C@@]2(O)C(=O)C3=C(O)c4c(O)cc(CN5CCc6ccccc6C5)c(Cl)c4C[C@H]3C[C@@H]12,-90.6% (active),-90.3% (active),-73% (active),-95.5% (active),-84.3% (active),-76.1% (active),-89.2% (active),-40.7% (active),-67.9% (active),-50.7% (active),-46.2% (active),-80.9% (active),-87.1% (active),-44.5% (active),-93.3% (active),-73.2% (active),-83.3% (active),-57.7% (active),-83.7% (active),-41.4% (active)
O=C1Nc2ccccc2C12C=C(c1ccccc1)Nc1c2c(-c2ccccc2)nn1-c1ccccc1 (stereo not given),80.1%,53.2%,76.5%,62.9%,87.8%,60.4%,75.6%,25.9%,16.4%,38%,40.8%,46.6%,73%,78%,87%,67.9%,70.3%,78.9%,66.2%,61.7%
NS(=O)(=O)c1ccc(-n2nc(-c3ccccc3)ccc2=O)cc1,101%,118%,97.7%,91.9%,132%,108%,102%,95.6%,96.4%,83.9%,109%,101%,113%,117%,99.6%,72.3%,112%,106%,103%,93.8%
C=C1C(=O)O[C@H]2[C@H]1CC/C(COC(=O)CCCCCCC(=O)OC/C1=C/CC[C@@]3(C)O[C@H]3[C@H]3OC(=O)C(=C)[C@@H]3CC1)=C\CC[C@@]1(C)O[C@@H]21,84.6%,24.6%,6.29% (active),-21.8% (active),-5.79% (active),-38.6% (active),96.3%,4.54% (active),2.4% (active),-2.74% (active),2.81% (active),-18.7% (active),61%,42.3%,94.6%,11.2%,-3.87% (active),27.2%,46.6%,-18.1% (active)
O=C1NCc2ccc3c(-c4cccc(Cl)c4)c[nH]c3c21,38.6%,28.7%,36.8%,44.8%,46.2%,48.4%,24.7%,17.4%,18.1%,20.4%,25.8%,25.4%,39.7%,53.6%,10.9%,32.2%,-5.67% (active),31.3%,6.99% (active),39%
COC(=O)c1cc2c3c(cc(O)c2[nH]1)N(C(=O)C1Cc2cc(OC)c(OC)c(OC)c2N1)CC3CCl (stereo not given),-43% (active),-31.5% (active),-88.9% (active),-97.8% (active),-89.5% (active),-56.1% (active),-42.8% (active),5.91% (active),-11.7% (active),8.12% (active),-13.2% (active),-50.5% (active),-61.1% (active),-98.7% (active),-44.9% (active),-10.6% (active),-83% (active),1.21% (active),-34.6% (active),-48.9% (active)
O=C(O)COc1ccc2c(=O)c3sc4c(=O)c5ccccc5c(=O)c4c3c(=O)c2c1,25.5%,78.9%,-11.6% (active),43.5%,74.8%,62.7%,-86.9% (active),56.8%,45.1%,26.6%,43.6%,43.8%,-53.7% (active),27.8%,88.1%,36.6%,1.75% (active),-10.1% (active),40.8%,74.1%
O=C(/C(=C\c1c(-c2ccccc2)[nH]c2ccccc12)S(=O)(=O)c1ccccc1)c1ccccc1,35.8%,28.7%,82%,60.9%,78.2%,48.7%,54.3%,21%,3.71% (active),15.1%,-34.2% (active),66.2%,83.1%,42.8%,23.1%,78.7%,56.3%,72.1%,43.4%,22.2%
N#Cc1ccc(Oc2ccc3ccc(=O)oc3c2)cc1,135%,110%,105%,99.1%,116%,98.2%,99%,101%,100%,82.9%,81.5%,87.2%,104%,109%,112%,121%,117%,93.4%,107%,94.5%
